# LASV entry inh = Lassa virus entry inhibition | AID 540256 | hit rate 1.2% among 300,000 | Lassa virus pseudotype entry inhibition, cell reporter | Potency, µM (series often up to 37.9 µM), without a hit: at the top dose activity change, negative = inhibition, usual class: inhibitors; calls by dose curve; tested in HEK293 cells; also: potency is read from the fitted curve at half-maximal effect; nearly all actives have a fitted effect of over 50% in size
# Vaccinia mCherry = inhibitors of vaccinia virus infection (mCherry reporter signal); Vaccinia virus mCherry reporter infection, fluorescence; Potency, µM (highest dose often 36.5 µM), for the others: top-dose activity change, negative = inhibition, actives largely listed as inhibitors; hit rate 0.63% among 310,000; calls by dose curve; tested in A549 cells; also: potency is read from the fitted curve at half-maximal effect; nearly all actives have a fitted effect of over 35% in size
# HCMV inh = inhibitors of human cytomegalovirus. HFF cells, HCMV-luciferase reporter, 72 h; active compounds read low. activity change, negative = inhibition, % at 57.5 µM. hit rate 4.5% among 410,000. AID 1259415; in the data active = activity change below about -60%; inconclusive = no clear call, values can overlap the other calls; inactive = above about -39%
#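 Steps: HFFs plated, 16 h 37C; compounds added; HCMV-luciferase added to MOI 1 PFU/cell; 72 h 37C; OneGlo reagent, 5 min room temperature; luminescence read, normalized to controls.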
# HCV inh = HCV inhibition; Huh7.5.1 HCVcc-Cre infection, luciferase reporter, 44 h; Potency, µM (top dose mostly 41.8 µM), without a hit: at the highest dose activity change, negative = inhibition, usual class: inhibitors; hit rate 3.4% among 340,000; active = well fitted inhibition curve with a large enough effect; inconclusive = small, poorly fitted or top-dose-only effect, or another doubt; inactive = no such curve, though single readings can be large or run the other way; also: potency is read from the fitted curve at half-maximal effect
#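 After 44 h co-culture of compound, cells and HCVcc-Cre (~0.5 moi), substrate is added for 15 min at room temperature and luciferase measured over 15 sec. Cells were seeded at 1,000/well and pre-cultured 4 h.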
# MARV entry inh = inhibitors of Marburg virus binding or cell entry | Marburg virus pseudotyped entry inhibition, cell reporter | Potency, µM (titrated, usually from 37.8 µM), for the others: at the top dose activity change, negative = inhibition, usual class: inhibitors | hit rate 1.8% among 300,000 | AID 540276; calls by dose curve; tested in HEK293 cells; also: potency is read from the fitted curve at half-maximal effect
# Vaccinia Venus = vaccinia inhibition (Venus reporter); Vaccinia virus Venus reporter expression, fluorescence; Potency, µM (highest dose often 36.5 µM), inactives show at the top dose activity change, negative = inhibition, usual class: inhibitors; hit rate 0.46% among 330,000; calls by dose curve; tested in A549 cells; also: potency is read from the fitted curve at half-maximal effect; nearly all actives have a fitted effect of over 30% in size
# Active calls of the source: *; i = inactive; ? = inconclusive; · = no result shown; [ ] = another dose, or the depositor's remark. The list is not random: actives were taken first. Their share in the collection is about 7.8%. % is scaled to controls: 0 for no effect and ±100 for the full control effect.
SMILES,LASV entry inh,Vaccinia mCherry,HCMV inh,HCV inh,MARV entry inh,Vaccinia Venus
CCC(=O)Nc1ccc2nc(SCCOc3ccccc3)sc2c1,-15%[46.1 µM],i,-63*,·,?,-12%
O=C(NNC1=C(C(=O)C(F)(F)F)CCC1)c1ccccc1O,-10%,-21%[1.46 µM],55,32%,-21%,-28%
Cc1cc(C(F)(F)F)nc(SCC(=O)Nc2ccccc2)n1,16%,·,-9,-2%,23%,·
C#CCN(C[C@@H]1[C@@H](OC(=O)NCC2CCCCC2)[C@@H](OC(=O)NCC2CCCCC2)Cn2c(=O)ccc(=O)n21)S(=O)(=O)c1ccc(C)cc1,·,?,-102*,·,·,7.9µM*
CCC1(C2CCN(Cc3cccc4ccccc34)CC2)NC(=O)N(Cc2ccc3c(c2)OCO3)C1=O (configuration not stated),·,-13%,·,·,·,-28%
Nc1ccc(C(=O)N2CCCC2)cc1,-1%,·,16,-6%,-16%,·
O=C1CC(N(CCc2ccccc2)C(=S)Nc2ccccc2)C(=O)N1c1ccccc1 (configuration not stated),?,9%,-16,-25%,?,-23%
COc1ccccc1C1CN(Cc2cccc(O)c2)Cc2ccccc2O1 (configuration not stated),·,-26%,·,·,·,-24%
COc1ccccc1CN(C)C(=O)c1cc(C)nc2ccccc12,-1%[46.1 µM],-11%,-15,1%,11µM*,-6%
CC(C)=CCCC(C)=CCN1C(=O)[C@@]2(CC(C)=C[C@@H](COCc3ccccc3)O2)c2ccccc21,·,·,·,·,6%[14.2 µM],·
CNc1nc(-c2ccccn2)nnc1-c1ccccc1,?,?,-105*,?,?,?
CCOC(=O)C1(CCOc2ccccc2)CCN(Cc2cccc(F)c2)CC1,·,·,-91*,?,·,·
Cc1ccc2cccc(S(=O)(=O)N3CCCc4ccccc43)c2n1,·,·,-65*,?,·,·
N#Cc1ccc(NC(=O)C2Cc3ccccc3CN2S(=O)(=O)c2ccc(F)cc2)cc1 (configuration not stated),-28%[46.1 µM],-15%,-17,·,-20%[46.1 µM],-23%
CCOC(=O)CC1(O)CSc2nc(N)cc(=O)n21 (configuration not stated),·,·,-77*,·,·,·
C/C(=N\Nc1ccccn1)c1ccc(OC(F)F)cc1,·,?,34,8.9µM*,?,?
C[C@H](NC(=O)OCc1ccccc1)C(=O)OCN1C(=O)c2ccccc2C1=O,·,·,·,·,-6%,·
O=C(NNC(=O)c1ccncc1)Nc1ccc(Cl)cc1,-3%[46.1 µM],i,12,2%,?,-4%
O=C(OCc1cn([C@H]2C[C@H](c3ccccc3)N(C(=O)C3CCCCC3)C[C@H]2O)nn1)c1ccccc1,0%[46.1 µM],·,·,·,·,·
CCC1CCc2sc(C(=O)NC3CCN(Cc4ccccc4)CC3)cc2C1 (configuration not stated),?,-20%,?,10µM*,?,-28%
CC12CCC(=O)C=C1CCC1C2CCC2(C)C(O)CCC12 (configuration not stated),·,13%,6,-11%,·,-7%
COc1ccc(CNCCCSc2ncccn2)cc1OC,·,·,46,-7%,·,·
Cc1ccccc1NS(=O)(=O)c1ccc(C(=O)NCC(c2ccccc2)N(C)C)cc1 (configuration not stated),-1%,-5%,-14,-21%,11µM*,-17%
Cc1ccn2c(Nc3ccc4c(c3)OCO4)c(-c3ccccn3)nc2c1,?,-11%,-98*,?,?,12%
CCC(C(=O)Nc1ccc(C)c(Cl)c1)n1c(=O)c(-c2ccccc2NC(C)=O)nc2ccccc21 (configuration not stated),19%[46.1 µM],-22%,-97*,·,20%[46.1 µM],-14%
SMILES,LASV entry inh,Vaccinia mCherry,HCMV inh,HCV inh,MARV entry inh,Vaccinia Venus
CN(Cc1ccccc1)C(=O)CN1C(=O)COc2ccc(S(=O)(=O)N3CCCC3)cc21,3%[46.1 µM],-17%,-8,11%,5%[46.1 µM],-5%
O=C1C(n2ccc3ccccc32)c2cc(OC(F)(F)F)ccc2N1Cc1ccc(C(F)(F)F)cc1 (configuration not stated),·,·,-89*,·,·,·
Cn1nnnc1Sc1ncnc2scc(-c3ccc(C(F)(F)F)cc3)c12,·,·,-99*,·,·,·
COc1cccc(CNC(=O)N2CCN(S(=O)(=O)c3ccc(Cl)cc3)CC2)c1,18%[46.1 µM],i,-61*,-6%,-9%[46.1 µM],-3%
O=C(Nc1nc2ccccc2n1CCN1CCOCC1)c1ccc(COc2ccccc2Br)o1,?,?,?,10µM*,?,-27%
CN1C(=O)/C(=C/c2cccc(Cl)c2)Sc2ccc(C(=O)NCc3cccnc3)cc21,·,·,-14,10µM*,·,·
COc1ccc(-n2nc3c(N4CCC(C(=O)N5CCCCCC5)CC4)nnc(C)c3c2C)cc1,·,·,-33,11µM*,·,·
CCc1cccc(CC)c1NC(=O)Cn1nnc2sc(-c3ccccc3)cc2c1=O,-18%[46.1 µM],-1%,-7,·,11%[46.1 µM],-3%
CC(=O)c1ccc(OCc2cc(C(=O)N(C)Cc3nc4c(C)cccc4[nH]3)no2)cc1,-13%,i,24,-17%,19%,-19%
Oc1ccccc1-n1c(-c2ccccc2)ccc1-c1ccccc1,·,?,-76*,?,·,?
CCOC(=O)C1=C(C)N(CC(C)C)C(=O)/C1=C\c1cccs1,4%,-17%[7.34 µM],-27,?,12%[46.1 µM],-2%[7.34 µM]
Cc1cc(C)cc(NC(=O)CCN2C(=O)c3ccccc3S2(=O)=O)c1,·,i,8,-2%,·,-7%
C/C(=N/NC(=O)c1ccncc1)c1ccccc1,-2%,-22%,16,2%,?,-9%
COc1cc(N/N=C(\C)c2ccc(N)cc2)nc(-c2ccccc2)n1,·,·,41,11µM*,·,·
O=C(O)CN(c1ccc2c(c1)OCCO2)S(=O)(=O)c1ccccc1,16%,-17%,-69*,18%,13%,-16%
COc1ccc2c(c1)CCc1c(C(=O)Nc3c(C)nn(Cc4ccc(Cl)cc4)c3C)noc1-2,-10%[46.1 µM],-9%[7.34 µM],-79*,·,-4%[46.1 µM],-5%[7.34 µM]
O=C(Nc1ccc(O)cc1)c1ccccc1OCc1ccccc1,·,·,-77*,14µM*,·,·
CN1CCN(S(=O)(=O)c2ccc(NC(=O)c3cccs3)cc2)CC1,-3%,·,3,-6%,0%,-8%
Cc1ccc(C(=O)N2CCN(c3ccc(NC(=S)NC(=O)c4cccs4)cc3)CC2)cc1,?,?,-74*,2.2µM*,7.9µM*,-28%
Cn1c(=O)c2c(nc(CN3CCc4ccccc4C3)n2Cc2ccc(Cl)cc2)n(C)c1=O,-23%,-7%,-6,5%,18%,-15%
